Experimental data: the supplement of paper PMC7057948, “A genome-wide approach for identification and characterisation of metabolite-inducible systems” (Nature Communications, 2020)

test system: HpdR/P_H16_RS18295 3-hydroxypropanoate biosensor (pEH010); assay: relative induction of RFP reporter vs primary effector; higher = stronger activation; conditions: inducer concentration 5 mM; 6 h; Cupriavidus necator H16; minimal medium + 0.4% gluconate
Experimental: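 Orthogonality screen of 21 primary inducers against 21 transcription factor/inducible promoter–mRFP biosensors in C. necator H16 in minimal medium, robotic 96-well format, 5 mM inducer, 30 °C. OD-normalised RFP fluorescence was read 6 h later and expressed as relative induction (%) = 100 × (FL compound − FL uninduced)/(FL primary inducer − FL uninduced); mean of n=4. Cognate pairs (100% by definition) omitted.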

In order of falling “relative induction of RFP reporter” value:
1. NCCC(=O)O [β-alanine]  0.231%
2. O=C(O)c1ccccc1O [salicylate]  0.195%
3. O=c1[nH]c(=O)c2nc[nH]c2[nH]1 [xanthine]  0.1%
4. O=CO [formate]  0.0754%
5. OC1OC[C@H](O)[C@H](O)[C@H]1O (mixture of isomers) [L-arabinose]  0.017%
6. O=C(O)c1ccc(O)c(O)c1 [3,4-dihydroxybenzoate]  -0.0358%
7. O=C(O)CS(=O)(=O)O [sulfonatoacetate]  -0.0436%
8. O=C(O)C(O)C(O)C(=O)O (stereo unspecified) [tartrate]  -0.0938%
9. Nc1ccccc1C(=O)C[C@H](N)C(=O)O [L-kynurenine]  -0.129%
10. C=C(CC(=O)O)C(=O)O [itaconate]  -0.14%
11. N[C@@H](Cc1ccc(O)cc1)C(=O)O [L-tyrosine]  -0.292%
12. O=C(O)c1ccccc1 [benzoate]  -0.293%
13. O=C(O)C(=O)c1ccccc1 [phenylglyoxylate]  -0.296%
14. CC(=O)C(C)O (stereo unspecified) [acetoin]  -0.347%
15. N[C@@H](Cc1ccccc1)C(=O)O [L-phenylalanine]  -0.399%
16. O=C(O)C1CCCCC1 [cyclohexane-1-carboxylate]  -0.461%
